Assay outcomes: PubChem BioAssay, National Center for Advancing Translational Sciences (NCATS)
Rows were chosen to be rich in hits. Some 17% of all compounds tested hit in one or more screens of this group.
TGFb inhibitor – TGF-b pathway inhibition; HepG2 CAGA-GFP TGF-b/SMAD3 reporter, GFP fluorescence, 18 h; TGF-beta stimulated, 500 pg/mL final; Potency, µM (titrated, usually from 46.1 µM), hits mostly inhibitors; 410,000 tested, 1.2% active; note: nearly all actives have a fitted effect of over 65% in size
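TGF-beta reporter screen: HEPG2 CAGA-GFP, 1% FBS, 500 pg/mL TGF-beta final, 18 h; per-cell GFP summed per well; curves fitted and categorized by class.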
HepG2 tox – HepG2 cytotoxicity, counter-screen for TGF-b inhibitors; 410,000 tested, 0.76% active; Potency, µM (top dose mostly 46.1 µM), hits mostly cytotoxic; HepG2 CAGA-GFP viability, ATP luminescence, 18 h
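CellTiter-Glo luminescence gave cytotoxicity after 18 hours at 37 degrees C. The cells were HepG2 CAGA-GFP in 1% FBS DMEM, stimulated with 500 pg/mL TGF-beta after compound addition. %Activity was normalised to no-cell wells (complete cell-killing) and DMSO (no toxicity), and curves were fitted and classified.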
S2 tox – viability counter-screen for ATXN expression inhibitors; AID 651635; S2 cells (HEK-293 line with an ATXN2-luciferase reporter) viability, CellTiter-Fluor protease fluorescence, 24 h; Potency, µM (doses to about 56.7 µM), hits mostly cytotoxic; 400,000 tested, 0.49% active; note: nearly all actives have a fitted effect of over 40% in size
ATXN2 expr inh – reduces ATXN2 reporter expression in HEK-293 cells. AID 1745845. HEK-293 ATXN2-luciferase reporter, luminescence, 24 h. Potency, µM (titrated, usually from 57 µM), hits mostly inhibitors. 360,000 tested, 0.72% active; note: nearly all actives have a fitted effect of over 55% in size
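qHTS (up to 57 uM final) was run with 24 h compound exposure of reporter cells at 37 °C. Each well was multiplexed: SteadyGlo luminescence measured ATXN2-luciferase expression after a fluorogenic Gly-Phe-AFC viability readout (25 uM final).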
DT40 TDP1 no CPT – qHTS for Inhibitors of human tyrosyl-DNA phosphodiesterase 1 (TDP1): qHTS in cells in absence of CPT; 420,000 tested, 15% active; DT40 Tdp1-/- hTDP1 cells, no CPT, ATP luminescence, 48 h; Potency, µM (highest dose often 46.2 µM), usual class: inhibitors; note: nearly all actives have a fitted effect of over 55% in size
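Seeded 400 DT40-hTDP1 cells/well (vehicle DMSO, no 20 nM CPT); pinned compounds; ≥48 hr at 37 °C; CellTiter-Glo luminescence as viability measure.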
TDP1 cell CPT – growth inhibition of DT40 Tdp1-/-;hTDP1 cells with camptothecin (screen for TDP1 inhibitors); 420,000 tested, 12% active; chicken DT40 Tdp1-/-;hTDP1 cells + 20 nM CPT, ATP luminescence, 48 h; Potency, µM (doses to about 46.2 µM), actives largely listed as inhibitors; note: nearly all actives have a fitted effect of over 55% in size
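Chicken DT40 Tdp1-/- cells complemented with human TDP1, 400 cells/well, exposed to compounds plus 20 nM camptothecin for at least 48 h at 37 C; viability read as ATP content by CellTiter-Glo luminescence.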
Hits are given with their value; n = inactive; u = inconclusive; x = no result shown. Calls come from the whole dose curve; as a rule, active = well fitted curve in the direction sought with a large enough effect; inconclusive = small, poorly fitted or top-dose-only effect, or another doubt; inactive = no such curve, though single readings can be large; an effect the other way counts as inactive or inconclusive.

SMILES | TGFb inhibitor | HepG2 tox | S2 tox | ATXN2 expr inh | DT40 TDP1 no CPT | TDP1 cell CPT
COc1ccccc1-c1ccc2c(c1)C(C)(Cc1ccc(OC(F)(F)F)cc1)C(=O)N2 (configuration not stated) | u | n | u | u | u | u
COc1cccc(Cn2c(=O)c(-c3cccc(C#N)c3)nc3cnc(OC)nc32)c1 | x | x | x | x | n | n
CCC1CN(C(=O)N2CCC(C(=O)Nc3cc(C)ccc3C)CC2)c2ccccc2O1 (configuration not stated) | u | n | x | x | 13µM | 13µM
CCc1ccc(N2CC(C(=O)Nc3ccc(S(=O)(=O)NCC4CCCO4)cc3)CC2=O)cc1 (configuration not stated) | n | n | u | n | u | n
CCOc1ccc(/C=C/c2nc(C#N)c(NCCCOC)o2)cc1 | n | n | x | n | 1.46µM | 2.31µM
CC1(C)C2CCC1(C)C(OC(=O)c1ccccc1C(=O)O)C2 (configuration not stated) | n | n | n | n | n | n
COc1ccc(-c2nc3ccccc3o2)cc1NC(=O)COc1c(C)cc(Cl)cc1Cl | n | n | n | n | 5.2µM | 2.9µM
O=C1Nc2ccc(Cl)cc2C12Nc1ccccc1-c1nnc(SCc3ccccc3F)nc1O2 (configuration not stated) | n | n | n | n | u | 15µM
O=C(NC1CCCc2c1cnn2-c1ccccc1F)c1ccncc1 (configuration not stated) | n | n | n | x | 5.8µM | 10µM
CCC(C)Sc1ccc(-c2nc3ccc(C)cn3c2NCc2ccccc2)cc1OC (configuration not stated) | u | n | u | u | 16.4µM | 20.6µM
Cc1ccc2c(c1)N(C(=O)N1CCC(C(=O)NCCc3ccccc3)CC1)CC(C)O2 (configuration not stated) | u | n | x | x | u | u
CCCCCCn1c(=O)n2n(c1=O)[C@@H]1CN(S(=O)(=O)c3ccc(C)cc3)C[C@]1(O)[C@@H](OC(=O)Nc1c(C)noc1C)C2 | n | n | n | n | 29µM | u
O=C1O[C@@H]([C@H](O)CO)C(O)=C1O | n | n | n | n | u | 21µM
COc1ccc(-c2sc3ccccc3c2-c2ccc(OCCN(C)C)cc2)cc1 | u | n | u | u | 23µM | u
CC(C)S(=O)(=O)c1cnc(N2CCOCC2)nc1N | n | n | n | n | n | n
CSc1ccccc1NC(=O)CN(C)C(=O)C1CC(=O)N(C(C)c2ccccc2)C1 (configuration not stated) | n | n | n | n | n | n
CCC(C(=O)Nc1ncc(C)s1)c1ccccc1 (configuration not stated) | n | n | n | n | n | n
O=C(CCl)Nc1cn(-c2ccccc2)nc1-c1ccc(F)cc1 | u | n | u | u | 3.7µM | 4.6µM
CC(=O)c1ccc(C2CC34CN(Cc5cccc(Cl)c5)S(=O)(=O)C3CC2O4)cc1 (configuration not stated) | n | n | x | x | x | x
CC(C)C[C@H](NC(=O)N1CCn2c1nc1ccccc12)C(=O)NCC1CCCO1 (some centres not stated) | n | n | n | n | n | n
CC(=O)Nc1cccc(Oc2ccc3c(c2)C(=O)NC3=O)c1 | n | n | n | n | n | n
CCNC(=O)C1(C)CCCN(Cc2cccc(Oc3ccccc3)c2)C1 (configuration not stated) | n | n | n | n | 21µM | 18µM
COc1ccc(/C=N/c2nc3ccccc3n2C)cc1OC | n | n | n | n | n | n
COc1ccc(NC(=O)c2cccc(Oc3ccc([N+](=O)[O-])cc3Cl)c2)cc1 | u | n | n | n | 4.6µM | 5.8µM
Cc1ccc(NC(=O)C(c2ccccc2)c2ccccc2)c(O)c1 | 15.8µM | n | n | n | n | n
